The record followed here is PubChem BioAssay (Tox21).

Assay [1] in a line: A CellTox Green Cytotoxicity Assay to monitor cytotoxicity in HEK293 cells - 40 hour (AID 1224871). Further: nearly all actives have a fitted effect of over 45% in size. In short, it runs like this:
(§1)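 HEK293 cells premixed with CellTox Green dye were seeded at 600 cells/well and left 5 h at 37 C/5% CO2 before pin transfer of 23 nL compound in DMSO. Fluorescence from dye bound to dead-cell DNA was read during 40 h treatment.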

A short description of assay [2]: qHTS RealTime-Glo MT Cell Viability Assay in HEK293 cells - 16 hour (AID 1224872). Further: top concentration of the series differs between compounds; nearly all actives have a fitted effect of over 50% in size. In short, it runs like this: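 Luminescence generated by NanoLuc from substrate produced by living HEK293 cells served as the viability signal. Each value reflects the reading at its stated time point during continuous 40 h compound exposure at 37 C.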
A short description of assay [3]: qHTS RealTime-Glo MT Cell Viability Assay in HepG2 cells - 8 hour (AID 1224873). Further: nearly all actives have a fitted effect of over 55% in size. The method, boiled down: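 HepG2 cells (600/well) mixed with RealTime-Glo MT reagent, settled 5 h at 37 C/5% CO2 before compound addition. Nonlytic NanoLuc luminescence from viable-cell prosubstrate reduction read repeatedly during 40 h treatment at 37 C.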
The nature of assay [4]: qHTS RealTime-Glo MT Cell Viability Assay in HEK293 cells - 40 hour (AID 1224874). Further: nearly all actives have a fitted effect of over 50% in size. To be noted: RealTime-Glo luminescence; max response: hits give low values. In short, it runs like this: (§2)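 HEK293 cells mixed with RealTime-Glo reagents (NanoLuc plus cell-permeant prosubstrate) at 600 cells/well, preincubated 5 h at 37 C/5% CO2, then given 23 nL compound in DMSO. Nonlytic luminescence from viable cells was read at 0, 8, 16, 24, 32 and 40 h.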

Assay [5] in a line: A CellTox Green Cytotoxicity Assay to monitor cytotoxicity in HEK293 cells - 24 hour (AID 1224875). Further: series mostly up to about 77 µM; nearly all actives have a fitted effect of over 45% in size. The method, boiled down:
as §1

The nature of assay [6]: A CellTox Green Cytotoxicity Assay to monitor cytotoxicity in HepG2 cells - 16 hour (AID 1224876). Further: nearly all actives have a fitted effect of over 45% in size. The method, boiled down:
(§3)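 HepG2 cells were seeded together with the CellTox Green dye at 600 cells/well, left 5 h at 37 C/5% CO2, then given compounds in DMSO. Fluorescence from dye bound to dead-cell DNA was read repeatedly over 40 h of treatment at 37 C.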

The nature of assay [7]: qHTS RealTime-Glo MT Cell Viability Assay in HepG2 cells - 32 hour (AID 1224877). Further: nearly all actives have a fitted effect of over 55% in size. Further: potency means the concentration at half of the fitted maximal effect. In short, it runs like this: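 Tox21 10K library screened in qHTS format on HepG2 cells carrying RealTime-Glo reagents. Compounds were added after a 5 h preincubation, and the luminescent signal from continuous culture was measured repeatedly during 40 h treatment.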
Assay [8] in a line: A CellTox Green Cytotoxicity Assay to monitor cytotoxicity in HepG2 cells - 24 hour (AID 1224878). Further: nearly all actives have a fitted effect of over 45% in size. The method, boiled down:
as §3

Assay [9] can be described thus: A CellTox Green Cytotoxicity Assay to monitor cytotoxicity in HepG2 cells - 40 hour (AID 1224879). Further: nearly all actives have a fitted effect of over 40% in size. In short, it runs like this:
as §3

A short description of assay [10]: qHTS RealTime-Glo MT Cell Viability Assay in HEK293 cells - 0 hour (AID 1224880). The method, boiled down: as §2

Several values for one entry are separate records, joined by “and”; a condition that tells them apart may be missing. Equal entries are not always repeated. Records with an inconclusive call do not appear. A number with no mark means an inactive call. Activity calls are given as the source filed them. The call rests on the fitted dose curve; in most records, active means well fitted curve in the direction sought with a large enough effect in the repeat runs; inconclusive means weak or mixed curves; inactive means no such curve, though single readings can be large; an effect the other way counts as inactive or inconclusive.
On the % scale 0 is the no-effect control and ±100 the full control effect.

As to `CN1C(=O)COc2c(C(=O)NC3CN4CCC3CC4)cc(Cl)cc21` (centres undefined), the Potency result in assay [1], in assay [2], in assay [5], in [6], in assay [7] and in [8] was “inactive” each time. Moreover, in [9], the Potency entry was “inactive”. The result in [3] and in [10] was inactive. Also, the max response in assay [4] was 3.5%.

As for `CCCCCCC1CCOC1=O` (centres undefined), the Potency entry in [1], in assay [2], in assay [5], in [6], in assay [7] and in assay [8] was “inactive” throughout. For the same compound, the Potency entry in assay [9] is “inactive”. Moreover, the call in assay [3] and in [10] was inactive. Also, the max response in assay [4] was -0.816%.

Turning to `CCCCCCCC(=O)Cl`, the Potency result in assay [1], in [2], in [5], in assay [6], in assay [7] and in assay [8] was “inactive” throughout. The Potency result in assay [9] is “inactive”. In addition, the compound was classed as inactive in assay [3] and in assay [10]. For the same compound, in assay [4], the max response is 5.36%.

As to `CC(C)[N+](C)(CCC(C(N)=O)(c1ccccc1)c1ccccc1)C(C)C`, the Potency entry in assay [1], in assay [2], in [5], in [6], in assay [8] and in assay [9] was “inactive” each time. Also, the outcome in assay [3] and in assay [10] was inactive. Also, in assay [4], the max response is -2.84%. In addition, in assay [7], the Potency is 21.3 µM (active).

As for `CN1COCN(Cc2cnc(Cl)s2)/C1=N\[N+](=O)[O-]`, the Potency entry in [1], in assay [2], in assay [5], in assay [6], in [7] and in assay [8] was “inactive” throughout. Moreover, in assay [9], the Potency entry is “inactive”. Besides, the outcome in assay [3] and in [10] was inactive. Further, the max response in assay [4] is 7.06%.

`c1cncc([C@@H]2CCCCN2)c1`: the Potency result in assay [1], in [2], in assay [5], in assay [6], in assay [7] and in [8] was “inactive” each time. Moreover, in assay [9], the Potency entry was “inactive”. In addition, the compound was called inactive in [3] and in assay [10]. For the same compound, the max response in assay [4] is 9.53%.

As to `CCCCCCCCBr`, the Potency result in assay [1], in assay [2], in assay [5], in assay [6], in assay [7] and in assay [8] was “inactive” in each case. Moreover, in [9], the Potency result was “inactive”. Also, the result in assay [3] and in assay [10] was inactive. The max response in [4] was 2.41%.

For `ClCCCCCCCl`, the Potency entry in assay [1], in [2], in assay [5], in [6], in [7] and in [8] was “inactive” each time. Further, in [9], the Potency entry was “inactive”. The call in assay [3] and in assay [10] was inactive. Moreover, the max response in assay [4] was 5.82%.

Turning to `N[C@@H]1C[C@H]1c1ccccc1`, the Potency result in [1], in assay [2], in [5], in [6], in [7] and in assay [8] was “inactive” each time. For the same compound, the Potency result in assay [9] is “inactive”. Also, the compound was called inactive in assay [3] and in [10]. Further, the max response in assay [4] is 1.46%.

For the compound `COc1ccccc1OC`, the Potency result in assay [1], in [2], in assay [5], in assay [6], in [7] and in assay [8] was “inactive” each time. For the same compound, the Potency entry in assay [9] is “inactive”. Further, the compound was classed as inactive in assay [3] and in assay [10]. In assay [4], the max response is 0.0799%.

With `CCOc1cc(OP(=S)(OC)OC)nc(CC)n1`, the Potency result in assay [1], in assay [2], in assay [5], in assay [6], in [7] and in [8] was “inactive” in each case. Moreover, the Potency entry in assay [9] was “inactive”. Besides, the outcome in assay [3] and in [10] was inactive. Further, the max response in assay [4] is 6.75%.

As to `CC[C@H](N)c1ccccc1`, the Potency result in assay [1], in assay [2], in assay [5], in assay [6], in assay [7] and in assay [8] was “inactive” in each case. Besides, in assay [9], the Potency entry was “inactive”. Moreover, the result in assay [3] and in assay [10] was inactive. In assay [4], the max response was 5.02%.

Consider `O=C(O)c1c(Cl)ccc2cc(Cl)cnc12`, for which the Potency result in assay [1], in assay [2], in assay [5], in [6], in assay [7] and in assay [8] was “inactive” each time. Moreover, the Potency entry in assay [9] was “inactive”. The result in assay [3] and in assay [10] was inactive. Further, the max response in [4] is 17.7%.

Turning to `CC(C)(C1CCC(O)CC1)C1CCC(O)CC1` (centres undefined), the Potency entry in [1], in assay [2], in assay [5], in assay [6], in assay [7] and in assay [8] was “inactive” each time. For the same compound, the Potency entry in assay [9] was “inactive”. Besides, the compound was called inactive in assay [3] and in assay [10]. In [4], the max response is -18.7%.

Turning to `CCC(C)C(C)(COC(N)=O)COC(N)=O` (centres undefined), the Potency entry in assay [1], in assay [2], in assay [5], in [6], in [7] and in assay [8] was “inactive” each time. In [9], the Potency entry was “inactive”. The outcome in [3] and in [10] was inactive. Further, in assay [4], the max response is 3.68%.

As to `O=C(Cl)C(Cl)(Cl)Cl`, the Potency entry in [1], in assay [2], in [5], in assay [6], in assay [7] and in [8] was “inactive” in each case. In addition, the Potency result in assay [9] was “inactive”. In addition, the result in assay [3] and in assay [10] was inactive. Further, in [4], the max response is 1.29%.

For the compound `COC(=O)c1ccccc1CS(=O)(=O)NC(=O)Nc1nc(OC)cc(OC)n1`, the Potency entry in assay [1], in assay [2], in [5], in assay [6], in [7] and in [8] was “inactive” in each case. In addition, in assay [9], the Potency result was “inactive”. Besides, the call in assay [3] and in assay [10] was inactive. In assay [4], the max response is 1.53%.

Regarding `N=C(N)[Se]`, the Potency result in assay [1], in assay [2], in assay [5], in [6], in assay [7] and in assay [8] was “inactive” in each case. Besides, the Potency result in [9] is “inactive”. Moreover, the compound was classed as inactive in assay [3] and in [10]. For the same compound, the max response in assay [4] is -7.73%.

With `CCCC(C)C1(CC)C(=O)N=C(S)NC1=O` (centres undefined), the Potency result in [1], in [2], in assay [5], in assay [6], in assay [7] and in assay [8] was “inactive” each time. Moreover, the Potency result in [9] is “inactive”. Besides, the outcome in [3] and in assay [10] was inactive. In addition, in assay [4], the max response is 1.79%.

Turning to `C=CC1(C)OC(=O)N(c2cc(Cl)cc(Cl)c2)C1=O` (centres undefined), the Potency result in [1], in assay [2], in [5], in assay [6], in [7] and in assay [8] was “inactive” each time. In assay [9], the Potency entry was “inactive”. Besides, the compound was called inactive in assay [3] and in assay [10]. In addition, the max response in assay [4] is -8.21% and -20%.

In the case of `CC1=C2[C@H]3OC(=O)[C@@H](C)[C@@H]3CC[C@@]2(C)C=CC1=O`, the Potency entry in assay [1], in [2], in [5], in [6], in assay [7] and in assay [8] was “inactive” each time. In addition, in [9], the Potency entry is “inactive”. The outcome in assay [3] and in assay [10] was inactive. The max response in assay [4] was 10.1%.

Turning to `OP(O)c1ccccc1`, the Potency result in assay [1], in assay [2], in assay [5], in assay [6], in assay [7] and in [8] was “inactive” each time. For the same compound, the Potency result in assay [9] is “inactive”. Further, the compound was called inactive in assay [3] and in assay [10]. The max response in [4] was 9.39%.

`O=C(O)C(F)(F)C(F)(F)C(F)(F)C(F)(F)C(F)(F)C(F)(F)F`: the Potency result in [1], in [2], in [5], in assay [6], in assay [7] and in assay [8] was “inactive” each time. The Potency entry in [9] is “inactive”. Further, the compound was called inactive in assay [3] and in [10]. Further, the max response in assay [4] was -16.5%.

As for `CCOC(=O)N(C)N=O`, the Potency result in [1], in assay [2], in [5], in [6], in assay [8] and in [9] was “inactive” throughout. The compound was called inactive in [3] and in [10]. The max response in [4] is 1.11%.
